Results taken from the supplement of paper PMC10732440.
± gives the standard deviation of the averaged measurements.

System: Caenorhabditis elegans N2 infected with Nematocida parisii ERTm1
Test: progeny production relative to DMSO uninfected control; higher = more progeny despite microsporidia infection (inhibition of infection with low host toxicity)
Details: infection time 6 days
Procedure, shortened: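 In 96-well plates holding K-medium, E. coli OP50 and 15,000 N. parisii spores/μL, 100 wild-type C. elegans L1 larvae per well were exposed to compound at 100 μM or 40 μM in 1% DMSO for 6 days with shaking at 21°C. Worms were then stained with Rose Bengal, scanned and counted with WorMachine, with three runs per compound and dose. Each value is progeny production as a percentage of the spore-free vehicle condition, averaged over replicates.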

SMILES | progeny production (40 µM) | progeny production (100 µM)
COc1cc(Cc2cnc(N)nc2N)cc(OC)c1OC | 1.91 ± 0.77% | 16.3 ± 11%
Nc1nc(O)c2ncn([C@@H]3O[C@H](CO)[C@@H](O)[C@H]3F)c2n1 | 4.36 ± 1.3% | 9.71 ± 4.6%
O=C(Nc1cccc(C2=NCCN2)c1)c1ccc(-c2ccc(C(=O)Nc3cccc(C4=NCCN4)c3)cc2)cc1 | 7.71 ± 2.9% | 27.6 ± 16%
O=C(NC1CCCc2c1[nH]c1ccc(Cl)cc21)c1ccccn1 (configuration not stated) | 2.24 ± 0.5% | 7.35 ± 5.1%
COc1c(NC(=O)[C@H]2CC[C@@H](COc3ccc([N+](=O)[O-])cc3)CC2)c(F)cc2c(=O)c(C(=O)O)cn(C3CC3)c12 | 4.64 ± 2.9% | 8.01 ± 7.4%
O=S(=O)(NCB(O)O)c1cc2c(Cl)ccc(Cl)c2s1 | 4.07 ± 0.53% | 15.8 ± 20%
CCCCCCC1c2ccc(O)cc2Oc2cc(O)ccc21 | 4.98 ± 1.8% | 29.9 ± 30%
O=C1CCC(N2C(=O)c3ccccc3C2=O)C(=O)N1 (configuration not stated) | 9.53 ± 5.1% | 13.3 ± 8.9%
OC1O[C@H](CSc2ccc(F)cc2)[C@@H](O)[C@H]1O (some centres not stated) | 5.22 ± 0.52% | 9.44 ± 6.8%
CN(C)c1[nH]c(=O)ncc1F | 3.57 ± 3.5% | 14.8 ± 7.8%
N#Cc1cc([N+](=O)[O-])ccc1Oc1ccccc1Cl | 5.2 ± 2% | 14.5 ± 8.1%
O=C(NCc1ccc2c3c(cccc13)C(=O)N2)c1cccs1 | 6.15 ± 4.4% | 9.75 ± 6.2%
Cn1c2ccccc2c(=O)c2c(O)cccc21 | 3.85 ± 0.59% | 13.6 ± 7.8%
O=C(NCc1ccc(F)cc1)c1c(O)c2ncccc2[nH]c1=O | 5.38 ± 2.2% | 16 ± 8.6%
Cc1ccc(Oc2ccccc2-c2csc(N=C3NCCCN3)n2)c(C)c1 | 4.22 ± 1.2% | 14.8 ± 12%
CC(C)CCN1C(=O)C(C2=NS(=O)(=O)c3cc(NS(C)(=O)=O)ccc3N2)=C(O)[C@@H]2[C@H]3CC[C@H](C3)[C@@H]21 | 3.42 ± 3.9% | 9.92 ± 5.3%
